Data from ChEMBL document CHEMBL1961873, “Compounds: GSK PKIS; Assays: Nanosyn kinase panel” (2012).

What follows are molecules tested against Protein kinase C eta type (Homo sapiens) (UniProt P24723). Conditions: at 1 µM.
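Also: value is the mean inhibition, from GSK PKIS.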

Chain of Protein kinase C eta type (Homo sapiens) (P24723 whole entry): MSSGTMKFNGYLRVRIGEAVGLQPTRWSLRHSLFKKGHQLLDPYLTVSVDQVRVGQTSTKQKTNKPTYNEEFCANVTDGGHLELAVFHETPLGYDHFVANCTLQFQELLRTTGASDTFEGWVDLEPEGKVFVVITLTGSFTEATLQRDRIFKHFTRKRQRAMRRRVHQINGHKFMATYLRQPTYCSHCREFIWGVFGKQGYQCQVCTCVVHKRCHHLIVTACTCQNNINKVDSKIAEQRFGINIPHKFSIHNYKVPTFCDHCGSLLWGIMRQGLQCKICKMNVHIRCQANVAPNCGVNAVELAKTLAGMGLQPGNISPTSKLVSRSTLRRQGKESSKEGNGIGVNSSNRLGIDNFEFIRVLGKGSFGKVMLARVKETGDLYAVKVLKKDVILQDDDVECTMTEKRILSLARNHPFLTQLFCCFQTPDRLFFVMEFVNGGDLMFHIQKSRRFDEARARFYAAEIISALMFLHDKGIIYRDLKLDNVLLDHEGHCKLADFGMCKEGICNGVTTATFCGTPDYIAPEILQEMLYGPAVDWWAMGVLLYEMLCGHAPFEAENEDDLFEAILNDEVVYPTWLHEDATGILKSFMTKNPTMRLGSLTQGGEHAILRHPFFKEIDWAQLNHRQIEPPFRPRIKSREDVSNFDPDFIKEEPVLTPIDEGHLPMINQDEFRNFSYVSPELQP

Point of comparison: `OCc1ccc(-c2nc(-c3ccccn3)c(-c3ccc4c(c3)OCO4)[nH]2)cc1`, inhibition 1.71%. Against it:
- O=C(Nc1ccc(Oc2ccc3[nH]c(NC(=O)c4ccco4)nc3c2)cc1)Nc1cc(C(F)(F)F)ccc1F — lower, -0.71%
- Cc1ccc(Nc2ccnc(Nc3cccc(C(N)=O)c3)n2)cc1O — higher, 4.32%
- CCCN1CCCC(c2ccc(Nc3nc(Nc4cc(F)ccc4C(N)=O)c4cc[nH]c4n3)c(OC)c2)C1 (centres undefined) — lower, 1.44%
- CC(C)c1ccc2c(c1)NC(=O)/C2=N/Nc1ccc(S(N)(=O)=O)cc1 — lower, -1.13%
- NS(=O)(=O)c1ccc(-c2cc3ccncc3cc2OCc2ccccc2)cc1 — higher, 3.62%
- CN1CCN(C(=O)c2ccc(NC(=O)Nc3ccc(N(C)c4ccnc(Nc5ccc(CS(C)(=O)=O)cc5)n4)cc3)cc2)CC1 — higher, 2.34%
- CN(c1ccc(NC(=O)Nc2ccc(OC(F)(F)F)cc2)cc1)c1ccnc(Nc2cccc(S(N)(=O)=O)c2)n1 — lower, -0.51%
- CS(=O)(=O)CCNCc1nc(-c2ccc3ncnc(Nc4ccc(OCc5cccc(C(F)(F)F)c5)cc4)c3c2)cs1 — higher, 2.2%
- Nc1nccc(C#Cc2cncnc2Nc2ccc(OCc3cccc(F)c3)c(Cl)c2)n1 — lower, -0.12%
- COc1ccc(-c2nn3ncccc3c2-c2ccnc(Nc3cccc(C(F)(F)F)c3)n2)cc1 — lower, 0.72%
- Cc1cc(Cl)cc2c1NC(=O)C2=NNc1ccc(S(N)(=O)=O)cc1 — higher, 2.95%
- Cc1ccc(O)cc1Nc1ccnc2ccc(S(C)(=O)=O)cc12 — higher, 6.46%
- CCn1c(-c2nonc2N)nc2ccc(F)cc21 — higher, 26.6%
- COc1cc2ncnc(Nc3ccc4c(cnn4Cc4ccccc4)c3)c2cc1OC — higher, 3.69%
- Cc1nc(-c2ccccc2)n2nc(NCCCN3CCOCC3)ncc12 — higher, 4.23%
- [O-][S+]1CCN(Cc2ccc(-c3ccc4ncnc(Nc5ccc(OCc6ccccc6)c(Cl)c5)c4c3)o2)CC1 — higher, 2.18%
- Cc1ccc2c(-c3ccnc(Nc4cccc(C(F)(F)F)c4)n3)c(-c3ccccc3)nn2n1 — higher, 4.11%
- CCOc1nccc2c1nc(-c1nonc1N)n2CC — higher, 24.1%
- NS(=O)(=O)c1ccc(N/N=C2\C(=O)Nc3ccc(Cl)cc32)cc1 — higher, 4.71%
- COc1cccc(-n2ncc3c(N/N=C/c4ccc(S(C)(=O)=O)cc4)ncnc32)c1 — higher, 2.85%
- CCS(=O)(=O)c1ccc(OC)c(Nc2nccc(N(C)c3ccc4c(C)n[nH]c4c3)n2)c1 — higher, 6.38%
- Cc1ccc2c(c1)/C(=N/Nc1ccc(S(N)(=O)=O)cc1)C(=O)N2 — lower, -1.47%
- Cc1cc(O)cc(C)c1/C=C/c1cncc(C(=O)N(C)C)c1 — higher, 4.61%
- O=C1Nc2ccccc2/C1=C/Nc1ccc2[nH]c(=O)[nH]c2c1 — higher, 3.84%
- COC(=O)c1ccc2c(c1)C(=Cc1cc(Br)c(O)c(Br)c1)C(=O)N2 — higher, 3.91%
- NS(=O)(=O)c1cccc(-c2cc3ccncc3cc2OCc2ccccc2)c1 — higher, 2.7%
- C[C@@H](Oc1cc(-n2cnc3ccc(OC[C@@H](O)CO)cc32)sc1C(N)=O)c1ccccc1Cl — lower, 0.23%
- NC(=O)c1cccc(Nc2nccc(Nc3cccc(F)c3)n2)c1 — higher, 2.62%
- Cc1ccc(NC(=O)CC2CC2)cc1-c1ccc(C(=O)NCC2CC2)cc1 — higher, 4.84%
- Cc1ccc(C(=O)NC2CC2)cc1-c1ccc2[nH]ncc2c1 — lower, -3.72%
- Nc1nccc(-c2c(-c3ccc(F)cc3)ncn2CCCN2CCOCC2)n1 — higher, 7.49%
- N#Cc1c(NC(=O)c2ccccc2F)sc2c1CCCC2 — lower, 1.15%
- CN(C)CCCn1c(-c2nonc2N)nc2cnccc21 — higher, 10%
